Rab9 prom act: Rab9 promoter activation | Huh7 Rab9 promoter-luciferase reporter, luminescence, 24 h | Potency, µM (doses to about 9.22 µM), for inactives: at the highest dose activation, negative = inhibition, most hits filed as activators | 320,000 tested, 2.8% active | AID 485297; also: % of control where 0% means no effect; nearly all actives have a fitted effect of over 60% in size
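Luminescence from Amplite-detected luciferase (10 minutes, ambient) reports Rab9 promoter activation. Before that, stable Rab9-luciferase Huh7 cells (1500/well, reduced-serum OP-MEM I plus 10% FBS) were exposed to compound for 24 hours at 37C.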
NPC1 prom act: activates the NPC1 promoter; 320,000 tested, 2.4% active; Huh7 NPC1 promoter luciferase reporter, 24 h; AID 485313; Potency, µM (doses to about 9.22 µM), for the others: at the top dose activation, hits mostly activators; also: % of control where 0% means no effect; nearly all actives have a fitted effect of over 60% in size
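Compounds in DMSO were transferred onto Huh7 NPC1-luciferase reporter cells pre-incubated 2 h; after 24 h at 37 °C, Amplite reagent was dispensed and luminescence recorded 10 min later.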
SMN2 splice enh: increases expression of the SMN2 splice variant. Potency, µM (series often up to 46.1 µM), inactives show at the highest dose activity change, positive = activation, hits mostly activators. 210,000 tested, 2.8% active. HEK293 SMN2-luciferase splicing reporter, luminescence, 30-36 h; also: % of control where 0% means no effect; nearly all actives have a fitted effect of over 55% in size
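HEK293 cells carry an SMN2 minigene-luciferase reporter in which exon 7 inclusion puts luciferase in frame. Cells were seeded at 2000 cells/well, attached for 10-12 hours, then exposed to compounds for 30-36 hours at 37C before ONE-Glo luminescence.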
FLuc counter: counter-screen for miR-21 project: firefly luciferase inhibitors or activators | P08659 | purified FLuc, Km substrates, luminescence inhibition | Potency, µM (highest dose often 57.5 µM), for the others: top-dose activity change, negative = inhibition, actives largely listed as inhibitors | 360,000 tested, 6.9% active;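 also: plate controls were vehicle for no effect and reference inhibitor for full effect; nearly all actives have a fitted effect of over 55% in size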
Target sequence (P08659 whole entry, looked up): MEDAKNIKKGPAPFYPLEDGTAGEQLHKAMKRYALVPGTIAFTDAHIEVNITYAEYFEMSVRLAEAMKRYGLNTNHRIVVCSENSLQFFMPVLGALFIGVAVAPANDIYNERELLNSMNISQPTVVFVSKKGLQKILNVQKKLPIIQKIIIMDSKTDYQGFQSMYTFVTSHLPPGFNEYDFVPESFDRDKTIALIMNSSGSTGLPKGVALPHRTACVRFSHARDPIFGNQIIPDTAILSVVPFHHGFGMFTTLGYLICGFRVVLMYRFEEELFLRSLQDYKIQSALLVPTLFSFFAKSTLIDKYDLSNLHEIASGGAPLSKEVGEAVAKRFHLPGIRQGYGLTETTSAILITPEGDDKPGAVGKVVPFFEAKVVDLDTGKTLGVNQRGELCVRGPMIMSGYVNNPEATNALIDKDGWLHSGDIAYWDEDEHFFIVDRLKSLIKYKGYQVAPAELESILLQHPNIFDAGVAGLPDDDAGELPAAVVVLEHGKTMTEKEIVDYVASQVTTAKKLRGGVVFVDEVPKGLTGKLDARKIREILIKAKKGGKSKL
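Purified P. pyralis luciferase, 10 nM final, with Km-level 10 uM D-luciferin and 10 uM ATP in 50 mM Tris acetate pH 7.5, 10 mM Mg acetate, 0.01% Tween-20, 0.05% BSA; 6-point qHTS titration about 60 µM downward; luminescence read.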
p53 reactivation: mutant p53 re-activation in reporter cells; H1299 p53-A138V BP100-luciferase reporter, luminescence, 24 h; 320,000 tested, 0.063% active; Potency, µM (highest dose often 92.2 µM), for inactives: at the highest dose activity change, positive = activation, most hits filed as activators; also: % of control where 0% means no effect; nearly all actives have a fitted effect of over 45% in size
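H1299 (p53-null), stable ts p53-A138V + BP100-Luc; 1000 cells/well, Opti-MEM/10% FBS; cpd 4 pt, 1:5; 24 h, 37 deg C, 5% CO2; detection reagent 10 min RT; luminescence.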
ELG1 genotoxic: genotoxicity induction in ELG1-luciferase HEK293T cells | HEK293T ELG1-luciferase reporter, luminescence, 16 h | Potency, µM (series often up to 46 µM), for inactives: at the top dose activity change, positive = activation, usual class: activators | 330,000 tested, 1.3% active; also: % of control where 0% means no effect; nearly all actives have a fitted effect of over 60% in size
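Step 1: seed 2,000 HEK293T ELG1-luciferase cells per well. Step 2: add compound or DMSO, incubate 16 hr at 37 °C. Step 3: ONE-Glo, 30 min at room temperature, read luminescence.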
The depositor's hits bear a star; [ ] = dose if it differs, or a comment. Only some compounds are listed: those with a hit (about 7.4% of all), similar ones and a draw of the others. Calls follow the shape of the dose curve; as a rule, active = well fitted curve in the direction sought with a large enough effect; inconclusive = small, poorly fitted or top-dose-only effect, or another doubt; inactive = no such curve, though single readings can be large; an effect the other way counts as inactive or inconclusive. Potency is read from the fitted curve at half-maximal effect.

Screening CCCN1CCN(C(=O)Cn2nc(CC)n3c(cc4sccc43)c2=O)CC1 returned Rab9 prom act 0.4%, NPC1 prom act -4.0%, FLuc counter 2.5%, p53 reactivation 6.3% and ELG1 genotoxic -2.9%.
Screening O=C(COc1ccc(Br)cc1Br)NC1CCCC1 returned Rab9 prom act 0.3%, NPC1 prom act -0.5%, SMN2 splice enh -56.8%, FLuc counter 16.9µM*, p53 reactivation 27.9% and ELG1 genotoxic 21.5%.
`CC(=O)C1=C(c2ccc(C)cc2)N(C(C)=O)n2c(nnc2-c2ccccc2)S1` gave FLuc counter 0.5%.
C=CCOc1ccc(CNc2nccs2)cc1 was read as Rab9 prom act 25.0%, NPC1 prom act 1.6%, SMN2 splice enh inconclusive, FLuc counter 13.5µM*, p53 reactivation 15.3% and ELG1 genotoxic 13.7%.
Screening COc1ccccc1Nc1cc(C(=O)NCc2cccs2)c2ccccc2n1 returned SMN2 splice enh -42.2% and FLuc counter 9.53µM*.
`COc1ccc(NC(=O)c2sc(=S)[nH]c2N)cc1` gave Rab9 prom act 21.1%, NPC1 prom act 1.7%, SMN2 splice enh inconclusive, FLuc counter 16.9µM*, p53 reactivation 8.8% and ELG1 genotoxic 11.3%.
Screening c1ccc(CCNc2nc3ccccc3s2)cc1 returned Rab9 prom act inconclusive, NPC1 prom act inconclusive, SMN2 splice enh -11.6%, FLuc counter 19µM*, p53 reactivation 16.7% and ELG1 genotoxic inconclusive.
For CN1C2CCC1CC(NC(=O)c1nn(C)c3ccccc13)C2 (stereo not given) the results were SMN2 splice enh 15.8%.
Cc1c(Br)c(C(=O)N2CCc3ccccc32)nn1C was read as Rab9 prom act inconclusive, NPC1 prom act 29.9%, SMN2 splice enh inconclusive, FLuc counter 21.3µM*, p53 reactivation inconclusive and ELG1 genotoxic inconclusive.
Screening COc1ccccc1Nc1nc2ccccc2n1C returned Rab9 prom act 2.82µM*, NPC1 prom act inconclusive, SMN2 splice enh 11.2µM*, FLuc counter 15.1µM*, p53 reactivation inconclusive and ELG1 genotoxic inconclusive.
`COc1cc(/C=C2/C(=O)NN(c3ccc(Cl)c(Cl)c3)C2=O)cc([N+](=O)[O-])c1O` gave Rab9 prom act -1.8%, NPC1 prom act -2.7%, FLuc counter inconclusive, p53 reactivation 0.7% and ELG1 genotoxic 0.3%.
`CC(C)CC(NC(=O)C1CCC(C)CC1)C(=O)Nc1ccccc1F` (stereo not given) gave Rab9 prom act -4.0%, NPC1 prom act -41.7%, FLuc counter 0.3%, p53 reactivation -4.9% and ELG1 genotoxic 6.3%.
CCOC(=O)c1cc(-c2ccc(OC)cc2)nn1Cc1ccccc1 was read as SMN2 splice enh 19.6% and FLuc counter 7.57µM*.
C/C=C/C=C\C(=O)Nc1cccc(C2=NOC3(C2)C[C@@H](C(N)=O)N(C(=O)/C(C)=C/C)C3)c1 (stereo not given in full) was read as Rab9 prom act -0.3%, NPC1 prom act 13.1%, FLuc counter inconclusive, p53 reactivation 0.2% and ELG1 genotoxic 5.3%.
For CC(Oc1ccccc1F)c1nnc(SCC(=O)N(c2ccccc2)C2CCS(=O)(=O)C2)o1 (stereo not given) the results were p53 reactivation 4.5% and ELG1 genotoxic -5.9%.
For O=C(/C=N/NC(=O)c1ccc(Cl)cc1Cl)c1ccccc1 the results were Rab9 prom act inconclusive, NPC1 prom act 21.1%, FLuc counter 2.69µM*, p53 reactivation 21.6% and ELG1 genotoxic 11.8%.
For CN(C)/C=C1\N=C(c2cccnc2Oc2ccc(Cl)cc2)OC1=O the results were Rab9 prom act 3.4%, NPC1 prom act -4.2%, FLuc counter -1.0%, p53 reactivation -7.8% and ELG1 genotoxic 0.3%.
For O=C(O)c1ccc(-c2ccccc2)[nH]1 the results were Rab9 prom act -9.7%, NPC1 prom act -2.8%, SMN2 splice enh -16.0%, FLuc counter 6.1%, p53 reactivation 5.3% and ELG1 genotoxic -2.3%.
For Cc1ccc(CNC(=O)NCc2ccccc2)cc1 the results were Rab9 prom act 4.2%, NPC1 prom act 22.6%, SMN2 splice enh inconclusive, FLuc counter inconclusive, p53 reactivation inconclusive and ELG1 genotoxic 7.8%.
`Cc1ccc(Cl)cc1-n1nnc(-c2nsc(NC(=O)c3ccccc3Cl)n2)c1C` gave SMN2 splice enh -24.5% and FLuc counter 12µM*.
Cc1cc(CN2CCCCC2)c(O)c(CN2CCCCC2)c1 was read as SMN2 splice enh -10.8%[9.22 µM].
For Cc1ccc(-n2nnc(-c3cc4ccccc4nc3Cl)n2)cc1 the results were Rab9 prom act 4.47µM*, NPC1 prom act inconclusive, FLuc counter 6.01µM*, p53 reactivation 18.0% and ELG1 genotoxic inconclusive.
`CSc1nnc(NC(=O)c2ccco2)s1` gave Rab9 prom act 21.6%, NPC1 prom act inconclusive, FLuc counter -19.5% and ELG1 genotoxic 17.4%.
`CCOc1ccc(NC(=S)N=Nc2c(O)[nH]c3ccccc23)cc1` gave Rab9 prom act -4.0%, NPC1 prom act -8.2%, SMN2 splice enh -40.8%, FLuc counter -16.4%, p53 reactivation 6.3% and ELG1 genotoxic -9.9%.
For COc1ccc(NC(=O)COc2ccc(/C=N/O)cc2OC)cc1 the results were Rab9 prom act inconclusive, NPC1 prom act inconclusive, FLuc counter 21.3µM*, p53 reactivation 5.8% and ELG1 genotoxic inconclusive.
For O=C(Cc1cccc2ccccc12)NCC(=O)Nc1ccccc1F the results were Rab9 prom act 3.0%, NPC1 prom act 2.6%, FLuc counter -6.5%, p53 reactivation -17.0% and ELG1 genotoxic 0.8%.
Screening CC(OC(=O)c1ccc2c(=O)n3c(nc2c1)CCC3)C(N)=O (stereo not given) returned Rab9 prom act 1.4%, NPC1 prom act -0.8%, SMN2 splice enh 12.6%, FLuc counter 4.8%, p53 reactivation 5.1% and ELG1 genotoxic 3.0%.
For Cc1ccc(OCC(=O)Nc2nnc(S(=O)(=O)N3CCc4ccccc43)s2)cc1 the results were FLuc counter 5.0%.
For Brc1ccccc1-n1ncc2c1ncn1nc(Cc3ccccc3)nc21 the results were SMN2 splice enh 21.6% and FLuc counter 16.9µM*.

High-throughput results from PubChem.
